# PubChem BioAssay (EPA / NIEHS)
# Activity calls are given as the source filed them. Rule for the calls: active = hit-call score of the fitted dose curve at least 0.9, where 1 is the maximum; inactive = score below 0.9.
# Tests used:
# Conditions in all cases: mRNA level, 48 h; actives raise or lower the signal
# [1] = read-out: ATP-citrate lyase (ACLY), ACLY (gene 47); test: LTEA_HepaRG_ACLY: Life Technologies and Expression Analysis (LTEA) Assay for ATP-citrate lyase (ACLY) using HepaRG (AID 2283466)
# How it was run: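 Differentiated human HepaRG cells in serum-free induction medium exposed 48 h, in duplicate, to eight half-log concentrations from 100 uM top in 0.5% DMSO; ACLY mRNA measured by qRT-PCR, normalized to ACTB, GAPDH, POLR2A, fitted bidirectionally versus DMSO.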
# [2] = read-out: Peroxisomal acyl-coenzyme A oxidase 1 (ACOX1) gene, ACOX1 (gene 51); test: LTEA_HepaRG_ACOX1: Life Technologies and Expression Analysis (LTEA) Assay for Peroxisomal acyl-coenzyme A oxidase 1 (ACOX1) gene using HepaRG (AID 2283467)
# How it was run: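 Differentiated human HepaRG cells were exposed in duplicate for 48 h in serum-free induction medium to eight half-log concentrations up to 100 uM in 0.5% DMSO. ACOX1 mRNA was then quantified by TaqMan qRT-PCR, normalized to ACTB, GAPDH and POLR2A.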
# [3] = read-out: Alkaline Phosphatase, Placental (ALPP) gene, ALPP (gene 250); test: LTEA_HepaRG_ALPP: Life Technologies and Expression Analysis (LTEA) Assay for Alkaline Phosphatase, Placental (ALPP) gene using HepaRG (AID 2283468)
# How it was run: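 Differentiated human HepaRG cells were plated and cultured 48 h, then exposed in duplicate for 48 h in serum-free induction medium to eight half-log concentrations from 100 uM in 0.5% DMSO. ALPP mRNA was measured by TaqMan qRT-PCR, normalized to ACTB, GAPDH, POLR2A.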
# [4] = read-out: Bcl-2 (BAD) gene, BAD (gene 572); test: LTEA_HepaRG_BAD: Life Technologies and Expression Analysis (LTEA) Assay for Bcl-2 (BAD) gene using HepaRG (AID 2283469)
# How it was run: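 Differentiated human HepaRG cells in serum-free induction medium were exposed in duplicate for 48 h to eight concentrations (top 100 uM, half-log steps, 0.5% DMSO). BAD mRNA was quantified by qRT-PCR normalised to ACTB, GAPDH and POLR2A, with bidirectional fitting versus DMSO.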
# [5] = read-out: Bcl-2 (BAX) gene, BAX (gene 581); test: LTEA_HepaRG_BAX: Life Technologies and Expression Analysis (LTEA) Assay for Bcl-2 (BAX) gene using HepaRG (AID 2283470)
# How it was run: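 HepaRG (human liver), 48 h exposure, duplicate wells. 8-pt curve, half-log from 100 uM, 0.5% DMSO. BAX transcript by TaqMan qRT-PCR; ACTB/GAPDH/POLR2A normalization; gain or loss vs DMSO baseline.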
# [6] = read-out: adenosine kinase (ADK) gene, ADK (gene 132); test: LTEA_HepaRG_ADK: Life Technologies and Expression Analysis (LTEA) Assay for adenosine kinase (ADK) gene using HepaRG (AID 2283471)
# How it was run: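 HepaRG (human liver), 48 h chemical exposure, 8-pt half-log series, top 100 uM, 0.5% DMSO vehicle. Readout: ADK mRNA by qRT-PCR vs housekeeping genes; bidirectional curve fit relative to DMSO baseline.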
# [7] = read-out: Alpha-fetoprotein (AFP) gene, AFP (gene 174); test: LTEA_HepaRG_AFP: Life Technologies and Expression Analysis (LTEA) Assay for Alpha-fetoprotein (AFP) gene using HepaRG (AID 2283472)
# How it was run: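 HepaRG, single lot; 48 h post-plating -> serum-free induction medium; cpd 8-pt, 100 uM top, half-log, 0.5% DMSO, duplicate, 48 h. RNA -> qRT-PCR AFP, norm ACTB/GAPDH/POLR2A. Bidirectional fit vs DMSO.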
# BCL2L11 (gene 10018) = test: LTEA_HepaRG_BCL2L11: Life Technologies and Expression Analysis (LTEA) Assay for Bcl-2 (BCL2L11) gene using HepaRG (AID 2283473)
# How it was run: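 Differentiated human HepaRG cells in serum-free induction medium were exposed in duplicate for 48 h to eight concentrations (top 100 uM, half-log steps, 0.5% DMSO). BCL2L11 mRNA was quantified by TaqMan qRT-PCR, normalized to ACTB/GAPDH/POLR2A, bidirectional fit versus DMSO.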
# [8] = read-out: Apolipoprotein A-V (APOA5) gene, APOA5 (gene 116519); test: LTEA_HepaRG_APOA5: Life Technologies and Expression Analysis (LTEA) Assay for Apolipoprotein A-V (APOA5) gene using HepaRG (AID 2283474)
# How it was run: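 Differentiated human HepaRG cells were exposed in duplicate for 48 h to eight half-log concentrations from 100 uM in 0.5% DMSO. APOA5 mRNA was quantified by TaqMan qRT-PCR, normalized to ACTB, GAPDH and POLR2A, and fitted bidirectionally against DMSO.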
# [9] = read-out: Apoptosis regulator Bcl-2 (Homo sapiens) (UniProt P10415); test: LTEA_HepaRG_BCL2: Life Technologies and Expression Analysis (LTEA) Assay for Bcl-2 gene using HepaRG (AID 2283475)
# How it was run: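 HepaRG, plated 48 h then switched to serum-free induction medium; dosed 48 h, 8 conc. (max 100 uM, half-log steps), duplicate, 0.5% DMSO. Lysis in RLT, RNA isolated, TaqMan qRT-PCR for BCL2; ACTB/GAPDH/POLR2A normalisation; bidirectional fit vs DMSO.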
# [10] = read-out: Bcl-2 (BID) gene, BID (gene 637); test: LTEA_HepaRG_BID: Life Technologies and Expression Analysis (LTEA) Assay for Bcl-2 (BID) gene using HepaRG (AID 2283476)
# How it was run: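 Transcript levels of BID, measured by qRT-PCR and normalized to three housekeeping genes, were fitted bidirectionally against DMSO controls. Cells were HepaRG, dosed 48 h at up to 100 uM.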
# Caspase-3 (Homo sapiens) = Caspase-3 (Homo sapiens) (UniProt P42574); test: LTEA_HepaRG_CASP3: Life Technologies and Expression Analysis (LTEA) Assay for cysteine-aspartic acid protease (CASP3) using HepaRG (AID 2283477)
# Caspase-3 (Homo sapiens), sequence (P42574 whole entry, looked up): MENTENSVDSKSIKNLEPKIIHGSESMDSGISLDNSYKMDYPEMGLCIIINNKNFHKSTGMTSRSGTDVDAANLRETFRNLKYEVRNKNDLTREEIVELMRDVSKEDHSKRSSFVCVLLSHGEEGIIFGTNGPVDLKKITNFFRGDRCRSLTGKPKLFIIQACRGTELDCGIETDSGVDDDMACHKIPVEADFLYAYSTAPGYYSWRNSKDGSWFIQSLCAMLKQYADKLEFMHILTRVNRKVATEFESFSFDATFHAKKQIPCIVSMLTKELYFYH
# How it was run: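 Differentiated human HepaRG cells in serum-free induction medium were exposed 48 h to 8-point half-log concentrations from 100 uM (0.5% DMSO vehicle). CASP3 mRNA was measured by qRT-PCR, normalised to ACTB, GAPDH and POLR2A, with bidirectional fitting against DMSO.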
# [11] = read-out: Cytochrome P450 (CYP24A1), CYP24A1 (gene 1591); test: LTEA_HepaRG_CYP24A1: Life Technologies and Expression Analysis (LTEA) Assay for Cytochrome P450 (CYP24A1) using HepaRG (AID 2283478)
# How it was run: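 Differentiated HepaRG cells, pre-cultured 48 h, were exposed in duplicate for 48 h in serum-free induction medium to 8 half-log concentrations (top 100 uM, 0.5% DMSO). CYP24A1 mRNA was quantified by TaqMan qRT-PCR, normalized to ACTB/GAPDH/POLR2A, fitted bidirectionally versus DMSO.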
# [12] = read-out: Cytochrome P450 (CYP1A2), CYP1A2 (gene 1544); test: LTEA_HepaRG_CYP1A2: Life Technologies and Expression Analysis (LTEA) Assay for Cytochrome P450 (CYP1A2) using HepaRG (AID 2283479)
# How it was run: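 Differentiated human HepaRG cells in serum-free induction medium were exposed in duplicate for 48 h to 8-point half-log concentrations up to 100 uM in 0.5% DMSO. CYP1A2 mRNA measured by qRT-PCR, normalized to ACTB, GAPDH, POLR2A; bidirectional fit vs DMSO.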
# [13] = read-out: cysteine-aspartic acid protease (CASP8), CASP8 (gene 841); test: LTEA_HepaRG_CASP8: Life Technologies and Expression Analysis (LTEA) Assay for cysteine-aspartic acid protease (CASP8) using HepaRG (AID 2283480)
# How it was run: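 Differentiated human HepaRG cells, plated 48 h then switched to serum-free induction medium, were exposed in duplicate for 48 h to 8 half-log concentrations up to 100 uM in 0.5% DMSO. CASP8 mRNA was quantified by qRT-PCR, normalized to ACTB/GAPDH/POLR2A.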
# [14] = read-out: Cytochrome P450 (CYP2B6), CYP2B6 (gene 1555); test: LTEA_HepaRG_CYP2B6: Life Technologies and Expression Analysis (LTEA) Assay for Cytochrome P450 (CYP2B6) using HepaRG (AID 2283481)
# How it was run: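 Differentiated HepaRG cells, serum-free induction medium, exposed 48 h in duplicate to 8-point half-log concentrations from 100 uM in 0.5% DMSO. CYP2B6 mRNA by qRT-PCR, normalized to ACTB, GAPDH, POLR2A; bidirectional fit versus DMSO.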
# [15] = read-out: Cytochrome P450 2C19 (Homo sapiens) (UniProt P33261); test: LTEA_HepaRG_CYP2C19: Life Technologies and Expression Analysis (LTEA) Assay for CYP2C19 using HepaRG (AID 2283482)
# How it was run: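 Differentiated human HepaRG cells were exposed for 48 h in serum-free induction medium to 8 concentrations (top 100 uM, half-log steps, 0.5% DMSO). CYP2C19 mRNA was measured by qRT-PCR, normalized to ACTB/GAPDH/POLR2A, and fitted bidirectionally against DMSO.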
# CYP2C8 (gene 1558) = test: LTEA_HepaRG_CYP2C8: Life Technologies and Expression Analysis (LTEA) Assay for CYP2C8 using HepaRG (AID 2283483)
# How it was run: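 Differentiated human HepaRG cells were exposed for 48 h in serum-free induction medium to eight half-log concentrations up to 100 uM in 0.5% DMSO, in duplicate. CYP2C8 mRNA was measured by TaqMan qRT-PCR, normalized to ACTB, GAPDH and POLR2A, and fitted bidirectionally against DMSO.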
# CYP2C9 (gene 1559) = test: LTEA_HepaRG_CYP2C9: Life Technologies and Expression Analysis (LTEA) Assay for CYP2C9 using HepaRG (AID 2283484)
# How it was run: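 Differentiated human HepaRG cells were exposed 48 h in serum-free induction medium to eight half-log concentrations up to 100 uM in 0.5% DMSO. CYP2C9 mRNA was measured by qRT-PCR, normalized to ACTB, GAPDH and POLR2A, and fitted bidirectionally against DMSO.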
# CYP2E1 (gene 1571) = test: LTEA_HepaRG_CYP2E1: Life Technologies and Expression Analysis (LTEA) Assay for CYP2E1 using HepaRG (AID 2283485)
# How it was run: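 Human liver line HepaRG, plated 48 h, then serum-free induction medium + chemical x 48 h; 8-pt CRC from 100 uM, half-log, 0.5% DMSO, n=2. Readout: CYP2E1 mRNA qRT-PCR vs ACTB/GAPDH/POLR2A; bidirectional fit vs DMSO.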
# Cytochrome P450 2C19 (Homo sapiens), sequence (P33261 whole entry, looked up): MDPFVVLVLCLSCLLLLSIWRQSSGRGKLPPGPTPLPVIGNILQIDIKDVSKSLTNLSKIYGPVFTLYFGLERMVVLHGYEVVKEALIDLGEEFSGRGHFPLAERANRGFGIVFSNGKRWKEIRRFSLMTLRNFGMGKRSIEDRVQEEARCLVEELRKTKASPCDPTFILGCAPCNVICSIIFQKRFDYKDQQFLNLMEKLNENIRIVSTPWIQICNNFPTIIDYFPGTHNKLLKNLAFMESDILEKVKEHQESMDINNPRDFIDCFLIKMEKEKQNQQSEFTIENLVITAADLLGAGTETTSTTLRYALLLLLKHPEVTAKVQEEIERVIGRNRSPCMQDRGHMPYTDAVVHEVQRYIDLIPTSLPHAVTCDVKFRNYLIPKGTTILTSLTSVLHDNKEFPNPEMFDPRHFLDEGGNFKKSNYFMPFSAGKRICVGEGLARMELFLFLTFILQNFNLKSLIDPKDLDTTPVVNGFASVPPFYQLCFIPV
# Apoptosis regulator Bcl-2 (Homo sapiens), sequence (P10415 whole entry, looked up): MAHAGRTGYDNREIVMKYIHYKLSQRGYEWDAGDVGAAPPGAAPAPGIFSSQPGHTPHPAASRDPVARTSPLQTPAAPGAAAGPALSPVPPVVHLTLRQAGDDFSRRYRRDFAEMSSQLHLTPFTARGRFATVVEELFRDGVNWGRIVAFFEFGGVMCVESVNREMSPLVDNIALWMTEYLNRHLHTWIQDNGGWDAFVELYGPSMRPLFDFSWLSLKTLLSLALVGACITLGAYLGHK
smiles,measurement,setting,value
CCC(C)=NO,outcome,[1],inactive
same,outcome,[2],inactive
same,outcome,[3],inactive
same,outcome,[4],inactive
same,outcome,[5],inactive
same,outcome,[6],inactive
same,outcome,[7],inactive
same,outcome,BCL2L11 (gene 10018),inactive
same,outcome,[8],inactive
same,outcome,[9],inactive
same,outcome,[10],inactive
same,outcome,Caspase-3 (Homo sapiens),inactive
same,outcome,[11],inactive
same,AC50,[12],49.8 µM (active)
same,outcome,[13],inactive
same,outcome,[14],inactive
same,outcome,[15],inactive
same,outcome,CYP2C8 (gene 1558),inactive
same,outcome,CYP2C9 (gene 1559),inactive
same,outcome,CYP2E1 (gene 1571),inactive
